697 NFkB inh: lowers PMA/ionomycin-induced NF-kB signal in 697 B cells. actives 0.33% (n = 330,000). inhibition, % at 4 µM. 697 B-cell NF-kB luciferase reporter, 16 h; in the data active means inhibition above about 35%
aSyn 5UTR inh: 5' untranslated region of α-synuclein, MLPCN primary screen. alpha-synuclein 5'UTR reporter, inhibitor activity. inhibition, % (tested at 7.5 µM). actives 0.82% (n = 300,000); in the data active means inhibition above about 60%;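 further: H4 neuroglioblastoma cells stably carrying SNCA 5'UTR luciferase fusion; 0% = DMSO wells and 100% = positive control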
Jurkat NFkB inh: inhibitors of the PMA/ionomycin-induced NF-kB reporter in Jurkat cells. PMA/ionomycin-induced NF-kB luciferase reporter, luminescence. inhibition, % at 4 µM. actives 0.53% (n = 330,000). AID 435003; in the data active means inhibition above about 50%
Gli-Sufu antag: Gli-Sufu pathway antagonism; inhibition, % at 5 µM; Sufu-KO-LIGHT fibroblasts, Gli luciferase reporter luminescence; actives 0.74% (n = 340,000);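 active means inhibition above about 55%, limit read from the data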;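 further: 0% = DMSO-treated cells and 100% = wells with medium but no cells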
Mdm2-MdmX inh: disrupts the human Mdm2-MdmX interaction; SaOS-2 split-luciferase Mdm2/MdmX complementation, luminescence; inhibition, % at 8 µM; actives 3% (n = 330,000); O15151+Q00987; AID 485346;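 active means inhibition of at least 50% at 8 µM in the primary screen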
Target sequence (O15151 whole entry, looked up): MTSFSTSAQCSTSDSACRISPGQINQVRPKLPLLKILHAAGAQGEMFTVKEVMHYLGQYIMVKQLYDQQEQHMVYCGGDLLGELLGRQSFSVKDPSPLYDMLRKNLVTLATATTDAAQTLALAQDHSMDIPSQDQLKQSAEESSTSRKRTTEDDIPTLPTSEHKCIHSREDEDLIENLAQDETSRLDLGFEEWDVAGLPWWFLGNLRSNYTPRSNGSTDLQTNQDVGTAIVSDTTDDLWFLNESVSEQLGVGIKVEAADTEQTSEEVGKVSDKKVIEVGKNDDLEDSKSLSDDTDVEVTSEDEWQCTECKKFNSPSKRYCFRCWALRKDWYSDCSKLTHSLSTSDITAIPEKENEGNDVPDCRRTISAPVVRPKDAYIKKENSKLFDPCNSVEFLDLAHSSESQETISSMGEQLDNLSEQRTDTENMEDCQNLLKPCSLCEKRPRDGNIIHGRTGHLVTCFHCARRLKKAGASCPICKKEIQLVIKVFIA
Target sequence (Q00987 whole entry, looked up): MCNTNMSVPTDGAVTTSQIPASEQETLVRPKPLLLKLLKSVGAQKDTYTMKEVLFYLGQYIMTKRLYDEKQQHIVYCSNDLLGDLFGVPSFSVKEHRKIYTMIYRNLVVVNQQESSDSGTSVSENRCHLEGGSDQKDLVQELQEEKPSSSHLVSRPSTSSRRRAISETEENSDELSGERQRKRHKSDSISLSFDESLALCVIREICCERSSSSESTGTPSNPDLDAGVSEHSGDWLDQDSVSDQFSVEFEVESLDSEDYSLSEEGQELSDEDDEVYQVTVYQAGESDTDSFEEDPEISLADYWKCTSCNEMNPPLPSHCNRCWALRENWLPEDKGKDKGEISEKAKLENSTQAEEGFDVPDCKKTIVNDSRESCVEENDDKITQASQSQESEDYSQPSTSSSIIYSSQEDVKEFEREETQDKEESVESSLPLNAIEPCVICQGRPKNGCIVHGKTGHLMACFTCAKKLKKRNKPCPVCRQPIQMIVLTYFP
CSC inhib: cancer stem cell inhibition; inhibition, % at 7.5 µM; cancer stem cell-like cells viability, luminescence; actives 1.1% (n = 300,000); in the data active means inhibition above about 75%; tested in HMLE shEcad cells
Mdm2-MdmX conf: confirmation of human Mdm2/MdmX interaction inhibitors | shares compounds with Mdm2-MdmX inh | Mdm2-MdmX binding, luminescent assay | inhibition, % at 8 µM | actives 55% (n = 10,000); in the data active means inhibition above about 40%
FLuc counter: inhibits full-length luciferase, flagging false Mdm2/MdmX hits. shares compounds with Mdm2-MdmX inh. SaOS-2 full-length luciferase counterscreen, luminescence. inhibition, % at 8 µM. actives 77% (n = 6,200). AID 504607;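 active means mean inhibition at 8 µM reaching about 37%, which flags the compound as non-specific, limit read from the data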;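 further: p53-null SaOS-2 cells with luciferase driven by a doxycycline-inducible promoter; compound on cells about two nights before reading with doxycycline added after day one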
* marks the source's active call; other numbers are inactive results; . = no result shown. Compounds with a hit are over-represented: about 4.5% of the library has one in this group of screens.

SMILES	697 NFkB inh	aSyn 5UTR inh	Jurkat NFkB inh	Gli-Sufu antag	Mdm2-MdmX inh	CSC inhib	Mdm2-MdmX conf	FLuc counter
c1ccc(Cn2c[n+](Cc3ccccc3)cn2)cc1	-21.7	13.9	-26.1	1.1	-12.5	8.3	.	.
CCOC(=O)c1c(NC(=O)CSc2c[nH]c3ccccc23)sc2c1CCCC2	-24.4	50.9	38.2	-2.5	44.5	54.6	.	.
Cc1cc(C)cc(OCc2nc3ncc(Br)cc3[nH]2)c1	-84.0	-8.7	48.6	-7.9	81.2*	38.8	73.7*	30.8
Cc1ccc2nc(SC(C)C(=O)NCc3ccc4c(c3)OCO4)[nH]c2c1 (stereo not drawn)	9.4	-2.6	0.4	-6.8	-34.6	-8.4	.	.
COc1ccc(-c2oc3ncnc(NCCN4CCOCC4)c3c2-c2ccc(OC)cc2)cc1	-51.7	44.9	-11.2	16.4	79.7*	33.7	36.9	.
CC(C)(C)OC(=O)CC[C@@H](C(=O)N1CCN(C(=O)OC(C)(C)C)CC1)n1cc(C(CO)NC(=O)OC(C)(C)C)nn1 (stereo partly drawn)	10.5	-36.8	11.2	-13.5	-5.4	-22.2	.	.
CCOC(=O)c1cccc(N2C(N)=NC(N)=NC2(C)C)c1	-18.9	-4.1	-3.3	2.6	19.6	-40.6	.	.
N#CC1=C(N)Oc2cc(N)ccc2C1c1ccccc1F (stereo not drawn)	-0.1	-1.5	31.0	5.0	55.9*	47.7	51.7*	66.8*
COc1ccc(-n2c(SCCC#N)nnc2-c2cc(Cl)ccc2OC)cc1Cl	-7.8	-18.8	18.0	7.4	53.9*	66.8	64.5*	50.9*
O=C(NC(Nc1cc(C(F)(F)F)ccc1Cl)C(=O)c1ccccc1)c1ccccc1 (stereo not drawn)	-8.2	25.1	-1.7	-9.4	51.6*	13.3	8.3	.
CCc1cccc(CC)c1NC(=S)NCCc1c(C)[nH]c2ccc(C)cc12	1.0	8.7	10.6	8.6	71.1*	18.0	51.4*	53.8*
CC(C(=O)N1CCc2ccccc21)N1CCN(S(=O)(=O)c2cccs2)CC1 (stereo not drawn)	-6.7	.	7.2	-6.8	3.6	.	.	.
O=C(NCC1CCCO1)c1ccc2c(=O)n(Cc3ccc(Cl)cc3)c(=S)[nH]c2c1 (stereo not drawn)	-7.5	10.6	1.1	-0.9	55.7*	-8.1	31.4	.
COc1ccc(-c2oc3ncn(CCN4CCOCC4)c(=N)c3c2-c2ccc(OC)cc2)cc1	-28.7	74.2*	-10.2	15.3	57.3*	43.4	38.0	49.4*
Cc1cccc(C)c1NC(=O)NN(C(=O)c1ccccc1)C(C)(C)C	9.5	18.6	5.5	9.2	21.8	-5.3	.	.
Cc1cccc(C(=O)Nc2nc(C)c(C(=O)Nc3ccc4c(c3)CCC4)s2)c1	-114.3	-120.9	-2.6	-30.9	58.1*	.	43.4*	52.7*
O=C(COC(=O)c1ccccn1)NCc1cccs1	17.9	-7.4	13.3	1.1	-11.7	-3.6	.	.
CCOC(=O)C1=C(C)N=C2SC(C)C(=O)N2C1c1cccc(F)c1 (stereo not drawn)	12.7	24.6	-1.6	5.2	0.4	8.6	.	.
Cc1nnc(NC(=O)c2ccc(F)c(S(=O)(=O)N3CCOCC3)c2)s1	-15.2	.	-2.9	8.2	-7.6	7.6	.	.
Cn1c(C(=O)NCCCN2CCN(c3ccccc3F)CC2)cc2c(=O)n(C)c3ccccc3c21	23.2	-19.0	8.0	1.4	58.2*	3.1	28.1	.
CC(=O)Oc1ccc(C(=O)Nc2cccc(C(=O)c3cccc(NC(=O)c4ccc(OC(C)=O)cc4)c3)c2)cc1	-16.0	25.2	-4.6	-6.7	79.3*	27.0	36.9	85.5*
CCCCNC(=S)Nc1ccc(-c2nc3ccc(C)cc3s2)cc1	-212.3	-158.7	-117.0	-81.0	-243.5	5.2	.	.
COc1ccc(C(=O)Nc2cccnc2)cc1OC	4.8	5.2	7.7	0.9	-4.2	-13.8	.	.
Cc1c(N=C2N=C(NC(=O)c3cccs3)c3ccccc32)c(=O)n(-c2ccccc2)n1C	-2.3	-32.7	-3.1	7.7	77.6*	28.0	13.1	.
COc1ccc(C(=O)NCCc2c[nH]c3ccccc23)cc1S(=O)(=O)N1CCOCC1	7.2	.	4.8	1.0	13.3	-0.3	.	.
CCOc1ccc(C(=O)Nc2ccc(NC(=O)c3cccs3)cc2)cc1[N+](=O)[O-]	6.1	-13.9	15.3	3.9	54.2*	-4.9	9.3	.
COc1ccc(-c2cn[nH]c2-c2ccc(OC)cc2O)cc1	1.2	41.0	17.0	-13.9	70.7*	-5.6	61.9*	32.5
CC1CCCN(Cc2c(O)ccc3c(=O)c(-c4nc5ccccc5s4)c(N)oc23)C1 (stereo not drawn)	4.5	-27.4	1.2	38.3	70.1*	30.9	43.3*	67.2*
